{"source": "PubChem BioAssay AID2537", "about": "(National Center for Advancing Translational Sciences (NCATS), 2010)", "note": "Results filed as inconclusive are left out. The source made the active and inactive calls. The call rests on the fitted dose curve; in most records, active means well fitted inhibition curve with a large enough effect; inconclusive means small, poorly fitted or top-dose-only effect; inactive means no such curve, though single readings can be large or run the other way.", "data": [{"target": "Polyunsaturated fatty acid lipoxygenase ALOX15B (Homo sapiens) (UniProt O15296)", "sequence (O15296 whole entry, looked up)": "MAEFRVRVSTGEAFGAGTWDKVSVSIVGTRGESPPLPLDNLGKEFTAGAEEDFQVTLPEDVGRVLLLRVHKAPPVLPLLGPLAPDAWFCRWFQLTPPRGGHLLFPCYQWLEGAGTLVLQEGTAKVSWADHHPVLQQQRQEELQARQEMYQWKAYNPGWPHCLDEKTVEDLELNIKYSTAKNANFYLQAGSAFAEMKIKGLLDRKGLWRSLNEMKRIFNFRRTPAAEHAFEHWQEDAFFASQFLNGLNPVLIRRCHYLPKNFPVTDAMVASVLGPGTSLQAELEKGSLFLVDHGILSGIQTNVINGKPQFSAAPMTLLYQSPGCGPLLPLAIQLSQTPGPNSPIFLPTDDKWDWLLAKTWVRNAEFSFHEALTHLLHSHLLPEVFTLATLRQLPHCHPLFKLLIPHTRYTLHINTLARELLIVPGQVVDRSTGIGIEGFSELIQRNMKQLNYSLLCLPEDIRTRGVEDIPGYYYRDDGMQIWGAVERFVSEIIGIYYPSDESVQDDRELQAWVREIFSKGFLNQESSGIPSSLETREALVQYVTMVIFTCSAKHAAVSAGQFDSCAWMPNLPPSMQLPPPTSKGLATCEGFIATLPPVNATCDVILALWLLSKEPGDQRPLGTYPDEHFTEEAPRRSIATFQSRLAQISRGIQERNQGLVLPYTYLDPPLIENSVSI", "assay": "Confirmation qHTS Assay for Inhibitors of 15-hLO-2 (15-human lipoxygenase 2)", "details": "purified 15hLO-2, xylenol orange hydroperoxide absorbance; series mostly up to 57.1 µM; activity change, negative = inhibition: at the top concentration", "experimental": "Human lipoxygenase 15hLO-2 is a member of the closely related lipoxygenase family of enzymes which catalyze the site-specific oxidation of arachidonic acid to various hormone precursor molecules and as such is a candidate for drug development in a variety of disease areas, such as cancer and inflammation. Inhibition of 15hLO-2 activity was screened by utilizing arachidonic acid as a substrate. The extent of hydroperoxide product formation was measured by a secondary chromogenic reaction in which xylenol orange (XO, Sigma-Aldrich, cat. number 39,818-7) reacts with the ferric ions produced from the reaction between the hydroperoxide and ferrous ions. The Fe(III)-XO complex is characterized with red-shifted absorbance at 560 nm. A purified preparation of human 15hLO-2 was supplied by Professor Ted Holman, University of California, Santa Cruz. NIH Molecular Libraries Screening Centers Network [MLSCN] NIH Chemical Genomics Center [NCGC] MLSCN Grant: MH081283-01A1 PI Name: Holman, T.R., University of California, Santa Cruz\nAssay Protocol: Buffer: 25 mM Hepes pH 7.5, 0.01% Triton X-100. Reagents/Controls: Buffer in columns 3 and 4 as negative control (no enzyme). Substrate solution: 45 uM arachidonic acid (Sigma-Aldrich, St. Louis, MO) final concentration dispensed throughout the plate. Enzyme: 50 nM 15hLO-2 final concentration in columns 1, 2, 5-48. Column 1 is neutral (100% activity). Column 2 contained pin-transferred titration of NDGA (nordihidroguaiaretic acid, Sigma-Aldrich, N 5023, top concentration 10 mM in DMSO, then 1:2 dilution in duplicate). (Dilution factor: 23 nL into 4 uL.) Chromogenic detection reagent (divalent iron/xylenol orange, Fe-XO): 200 uM xylenol orange plus 300 uM ferrous ammonium sulfate prepared freshly in 50 mM sulfuric acid. Assay Steps: Three uL of enzyme were dispensed to 1536-well Greiner black clear bottom plates. Compounds and controls (23 nL) were transferred via Kalypsys PinTool. The plates were incubated for 15 min at room temperature, and then 1 uL of substrate solution was added to start the reaction. After room temperature incubation for 90 minutes, 4 uL of Fe-XO solution was added to each well followed by a short spin (1000 rpm, 15 sec) and the plates were then incubated for 30 min. The absorbance at 405 and 573 nm were measured using ViewLux (Perkin-Elmer) High-throughput CCD imager and absorbance protocol settings. The 573-to-405 absorbance ratio was used to compute reaction progress.", "values": [{"smiles": "O=C(CC1C(=O)N(c2ccc(Cl)cc2)C(=S)N1CCc1ccncc1)Nc1ccc(F)cc1", "note": "(stereo not given)", "activity change, negative = inhibition": "5.96% (inactive)"}, {"smiles": "CCOc1cc(-c2cc(-c3ccc(N)cc3)nc(N)c2C#N)ccc1O", "activity change, negative = inhibition": "-14.9% (inactive)"}, {"smiles": "NC(=O)c1cccc2c3c([nH]c12)CCCC3", "activity change, negative = inhibition": "-5.98% (inactive)"}, {"smiles": "Oc1ccc(CNc2ccccc2)c2cccnc12", "activity change, negative = inhibition": "-35.6% (inactive)"}, {"smiles": "CCOc1ccc(NS(=O)(=O)c2ccc3[nH]cc(C(=O)N(CC)CC)c(=O)c3c2)cc1", "activity change, negative = inhibition": "-2.5% (inactive)"}, {"smiles": "O=C(Cc1cc(=O)[nH][nH]1)N/N=C/C=C/c1ccccc1", "activity change, negative = inhibition": "14.5% (inactive)"}, {"smiles": "COc1cccc(-c2nc(NC3CCNCC3)c3ccccc3n2)c1", "activity change, negative = inhibition": "11.1% (inactive)"}, {"smiles": "CN(C)/C=C/C(=O)c1ccc(Cl)cc1", "activity change, negative = inhibition": "-5.09% (inactive)"}, {"smiles": "O=C(Nc1nnc(-c2ccccc2)o1)c1ccc(Cl)cc1", "activity change, negative = inhibition": "19.4% (inactive)"}, {"smiles": "c1csc(C2Nc3cccc4cccc(c34)N2)c1", "Potency": "12.6 µM (active)"}, {"smiles": "CN1CCN(C(c2cccnc2)c2ccc3cccnc3c2O)CC1", "note": "(stereo not given)", "activity change, negative = inhibition": "0.164% (inactive)"}, {"smiles": "Cc1ccc(-c2ccc(/C=C3\\C(=O)ON=C3c3ccccc3)o2)c([N+](=O)[O-])c1", "Potency": "3.16 µM (active)"}, {"smiles": "CC1=NOC(=O)/C1=C\\c1ccc(-c2cccc(Cl)c2)o1", "Potency": "4.47 µM (active)"}, {"smiles": "O=c1c(-c2ccc3c(c2)OCCO3)coc2cc(O)cc(O)c12", "activity change, negative = inhibition": "-10.2% (inactive)"}, {"smiles": "Cc1cccc(CNc2ncnc3ccc(-c4ccc5c(c4)OCO5)cc23)c1", "activity change, negative = inhibition": "7.52% (inactive)"}, {"smiles": "COc1ccc(C(C[N+](=O)[O-])c2c(-c3ccccc3)cc3ccccn23)c(OC)c1", "note": "(stereo not given)", "activity change, negative = inhibition": "-11% (inactive)"}, {"smiles": "CC1=CC(C)(C)Nc2ccc(OC(=O)CN3C(=O)c4cccc5cccc(c45)C3=O)cc21", "Potency": "12.6 µM (active)"}, {"smiles": "Cc1noc(C)c1-c1nc(N(C)Cc2ccco2)c2ccccc2n1", "activity change, negative = inhibition": "-11% (inactive)"}, {"smiles": "Cc1cc(/C=N/NC(=O)Cn2c3ccccc3c(=O)c3ccccc32)c(C)n1-c1ccccc1", "Potency": "7.08 µM (active)"}, {"smiles": "CC(=O)[C@@H]1[C@@H]2C(=O)N(Cc3ccccc3)C(=O)[C@@H]2C2c3ccccc3C=CN21", "note": "(stereo not given in full)", "activity change, negative = inhibition": "4.37% (inactive)"}, {"smiles": "CCC(=O)N(Cc1cc(=O)[nH]c2ccccc12)C1CCCCC1", "activity change, negative = inhibition": "-23.5% (inactive)"}, {"smiles": "COc1ccccc1-n1c(SCC(=O)Nc2ccc(C)cc2)nc(O)cc1=O", "activity change, negative = inhibition": "0.145% (inactive)"}, {"smiles": "COc1cccc(-c2nccc(NCc3ccccc3OC)n2)c1", "activity change, negative = inhibition": "-34.6% (inactive)"}, {"smiles": "O=C(C1=C(O)C(=O)N(Cc2ccco2)C1c1cccnc1)c1cc2ccccc2o1", "note": "(stereo not given)", "activity change, negative = inhibition": "8.4% (inactive)"}, {"smiles": "O=C(Nc1nnc(-c2ccco2)s1)C1CCCCC1", "Potency": "1 µM (active)"}, {"smiles": "O=C1C2C3CCCC3=C3CCCC3C2C(=O)N1c1cccc(Cl)c1", "note": "(stereo not given)", "activity change, negative = inhibition": "-12.9% (inactive)"}, {"smiles": "CCCC(=O)NC(c1ccco1)c1cc(Cl)c2cccnc2c1O", "note": "(stereo not given)", "activity change, negative = inhibition": "9.81% (inactive)"}, {"smiles": "Cc1ccc(OCC(=O)Nc2ccc(N3CCCC3)cc2)cc1C", "activity change, negative = inhibition": "3.37% (inactive)"}, {"smiles": "COc1ccc(NC(=O)CSc2nc(O)cc(=O)n2-c2ccccc2OC)cc1", "activity change, negative = inhibition": "-4.58% (inactive)"}, {"smiles": "O=C(Nc1cccc(F)c1)N1CCCC2(CCN(C(=O)c3ccco3)CC2)C1", "activity change, negative = inhibition": "-1.77% (inactive)"}, {"smiles": "N=c1c(C(=O)NC2CCCC2)cc2c(=O)n3ccccc3nc2n1C1CCCC1", "activity change, negative = inhibition": "-11.1% (inactive)"}, {"smiles": "Cc1cccc(NC(=O)CSC(N)=O)c1C", "activity change, negative = inhibition": "-20.6% (inactive)"}, {"smiles": "Cc1ccc(SCCNC(=S)Nc2ccc(C)c(C)c2)cc1", "Potency": "25.1 µM (active)"}, {"smiles": "CN(C)CCC(=O)c1ccc(Cl)cc1", "activity change, negative = inhibition": "-28.3% (inactive)"}, {"smiles": "O=C(c1ccncc1)N1CCC2(CCCN(Cc3nccs3)C2)CC1", "activity change, negative = inhibition": "2.02% (inactive)"}, {"smiles": "Oc1ccc2ccccc2c1CNc1cnc2ccccc2c1", "activity change, negative = inhibition": "-10.2% (inactive)"}, {"smiles": "COCCSc1ccccc1C(=O)NCc1ccco1", "activity change, negative = inhibition": "-8.59% (inactive)"}, {"smiles": "Cc1c(N/C=C/C(=O)c2cccs2)c(=O)n(-c2ccccc2)n1C", "activity change, negative = inhibition": "-9.11% (inactive)"}, {"smiles": "Cc1ccc(C)c(NC(=S)NNC(=O)c2csc3c2CCC(C)C3)c1", "note": "(stereo not given)", "activity change, negative = inhibition": "-44.7% (inactive)"}, {"smiles": "Cc1cc(Nc2nnnn2-c2ccccc2)n(-c2ccc(Cl)cc2)n1", "activity change, negative = inhibition": "-4.85% (inactive)"}]}]}
